PubChem BioAssay AID1159580 (chemical genetic matrix, 2015)
Values joined by “and” are separate entries in the source; they are usually repeats but may differ in a detail not shown here. Equal values may be shown once. The campaign covered roughly 5,500 compounds. About 2,000 (36%) were called active. Not shown: some 18% with an inconclusive outcome. Rule as the data show it: active = normalized growth mostly below about 0.91 (no sharp cut-off); inconclusive = no clear call, values can overlap the other calls; inactive = mostly above about 0.92. Some of the results follow.

Assay: chemical genetic growth profiling, strain panel (AID 1159580);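 also: tested at 20 µM; growth read once vehicle control cultures reached saturation at 30 °C; 1 = growth at the plate median or of vehicle wells; lower values mean less growth of the strain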
Conditions: S. cerevisiae deletion strains, growth OD

Measured: normalized growth

COC1CC(O[C@H]2CC[C@]3(C=O)C4CC[C@]5(C)C(C6=CC(=O)OC6)CC[C@]5(O)C4CC[C@]3(O)C2)OC(C)C1O (some centres not stated)
inactive: locus YAL013W, strain DEP1, active compounds read low 1.02 | locus YAL021C, strain ccr4, active compounds read low 0.938 | locus YAL026C, strain drs2, active compounds read low 1.02 | locus YAL030W, strain snc1, active compounds read low 0.978 | locus YBL061C, strain skt5, active compounds read low 0.99 | locus YBR009C, strain hhf1, active compounds read low 0.985 | locus YBR021W, strain FUR4, active compounds read low 1.01 | locus YBR023C, strain chs3, active compounds read low 0.967 | locus YBR171W, strain sec66, active compounds read low 1 | locus YBR229C, strain ROT2, active compounds read low 1.02 | locus YBR231C, strain swc5, active compounds read low 1 | locus YBR279W, strain paf1, active compounds read low 1 | locus YCL011C, strain gbp2, active compounds read low 0.961 | locus YCL016C, strain dcc1, active compounds read low 0.954 | locus YCL029C, strain bik1, active compounds read low 0.994 | locus YCL069W, strain vba3, active compounds read low 0.969 | locus YCR088W, strain abp1, active compounds read low 0.983 | locus YDL005C, strain med2, active compounds read low 0.969 | locus YDL035C, strain GPR1, active compounds read low 1.04 | locus YDL040C, strain nat1, active compounds read low 0.986 | locus YDL074C, strain BRE1, active compounds read low 1.09 | locus YDL101C, strain DUN1, active compounds read low 1.02 | locus YDL134C, strain PPH21, active compounds read low 1.02 | locus YDL185W, strain tfp1, active compounds read low 0.995 | locus YDL192W, strain arf1, active compounds read low 1.02 | locus YDR001C, strain nth1, active compounds read low 0.955 | locus YDR069C, strain doa4, active compounds read low 0.994 | locus YDR101C, strain arx1, active compounds read low 1.02 | locus YDR137W, strain rgp1, active compounds read low 0.975 | locus YDR159W, strain sac3, active compounds read low 1 | locus YDR162C, strain NBP2, active compounds read low 1.03 | locus YDR195W, strain ref2 0.914 | locus YDR297W, strain sur2, active compounds read low 0.999 | locus YDR318W, strain mcm21, active compounds read low 1.01 | locus YDR334W, strain swr1, active compounds read low 0.977 | locus YDR335W, strain msn5, active compounds read low 0.955 | locus YDR388W, active compounds read low 0.987 | locus YDR392W, strain spt3, active compounds read low 0.903 | locus YDR502C, strain sam2, active compounds read low 0.987 | locus YEL003W, strain gim4, active compounds read low 1.01 | locus YEL037C, strain rad23, active compounds read low 0.977 | locus YEL061C, strain CIN8 (second series), active compounds read low 0.981 | locus YER015W, strain faa2, active compounds read low 0.975 | locus YER016W, strain bim1, active compounds read low 0.983 | locus YER110C, active compounds read low 0.986 | locus YER111C, strain swi4, active compounds read low 0.994 | locus YER155C, strain BEM2 (second series), active compounds read low 1.01 | locus YER155C, strain BEM2, active compounds read low 1.01 | locus YER167W, strain BCK2, active compounds read low 1.03 | locus YFR010W, strain ubp6, active compounds read low 1 | locus YGL078C, strain dbp3, active compounds read low 0.992 | locus YGL086W, strain mad1, active compounds read low 0.998 | locus YGL167C, strain pmr1, active compounds read low 0.976 | locus YGL173C, strain kem1, active compounds read low 0.992 | locus YGL227W, strain vid30, active compounds read low 0.987 | locus YGL240W, strain doc1, active compounds read low 1 | locus YGL248W, strain PDE1, active compounds read low 1.01 | locus YGL253W, strain hxk2, active compounds read low 0.997 | locus YGR078C, strain PAC10, active compounds read low 1.02 | locus YGR135W, strain pre9, active compounds read low 0.981 | locus YGR229C, strain SMI1, active compounds read low 1.04 | locus YGR252W, strain gcn5, active compounds read low 0.949 | locus YHR013C, strain ard1, active compounds read low 0.934 | locus YHR027C, strain rpn1, active compounds read low 0.97 | locus YHR030C, strain SLT2, active compounds read low 1.02 and 0.984 | locus YHR079C, strain IRE1 (second series), active compounds read low 0.998 | locus YHR079C, strain IRE1, active compounds read low 1.01 | locus YHR094C, strain hxt1, active compounds read low 0.984 | locus YHR129C, strain ARP1, active compounds read low 1.02 | locus YHR142W, strain chs7, active compounds read low 0.918 | locus YHR200W, strain rpn10, active compounds read low 0.992 | locus YIL066C, strain RNR3, active compounds read low 1.05 | locus YIL073C, strain SPO22, active compounds read low 1.01 | locus YIL125W, strain kgd1, active compounds read low 1 | locus YIR030C, strain dcg1, active compounds read low 0.993 | locus YJL092W, strain hpr5, active compounds read low 0.985 | locus YJL095W, strain BCK1 (second series), active compounds read low 0.987 | locus YJL095W, strain BCK1, active compounds read low 1.04 and 0.985 | locus YJL115W, strain asf1, active compounds read low 0.964 | locus YJL129C, strain trk1, active compounds read low 0.958 | locus YJL134W, strain LCB3, active compounds read low 1.01 | locus YJL154C, strain vps35, active compounds read low 0.967 | locus YJL164C, strain tpk1, active compounds read low 0.99 | locus YJL166W, strain qcr8, active compounds read low 0.996 | locus YJL168C, strain set2, active compounds read low 0.994 | locus YJL187C, strain SWE1 (second series), active compounds read low 1.02 | locus YJR066W, strain TOR1, active compounds read low 0.904 | locus YKL009W, strain mrt4, active compounds read low 1.04 | locus YKL068W, active compounds read low 1 | locus YKL085W, strain MDH1 (second series), active compounds read low 1 | locus YKL085W, strain MDH1, active compounds read low 1 | locus YKL160W, strain elf1, active compounds read low 0.962 | locus YKL190W, strain CNB1, active compounds read low 1.02 | locus YKR001C, strain vps1, active compounds read low 0.992 | locus YKR026C, strain gcn3, active compounds read low 0.987 | locus YKR091W, strain srl3, active compounds read low 0.968 | locus YLL001W, strain dnm1, active compounds read low 0.963 | locus YLL026W, active compounds read low 0.982 | locus YLL041C, strain sdh2, active compounds read low 0.971 | locus YLR027C, strain aat2, active compounds read low 1.02 | locus YLR039C, strain RIC1, active compounds read low 1.08 | locus YLR058C, strain SHM2, active compounds read low 1.03 | locus YLR102C, strain apc9, active compounds read low 0.996 | locus YLR113W, strain HOG1, active compounds read low 1.02 | locus YLR221C, strain rsa3, active compounds read low 1.02 | locus YLR258W, strain gsy2, active compounds read low 0.962 | locus YLR262C, strain YPT6 (second series), active compounds read low 1.01 | locus YLR262C, strain YPT6, active compounds read low 1.11 | locus YLR268W, strain sec22, active compounds read low 1.02 | locus YLR320W, strain mms22, active compounds read low 1.03 | locus YLR330W, strain CHS5, active compounds read low 1.02 | locus YLR342W, strain FKS1 (second series), active compounds read low 1.06 | locus YLR342W, strain FKS1, active compounds read low 1 | locus YLR357W, strain rsc2, active compounds read low 0.95 | locus YLR370C, strain arc18, active compounds read low 0.98 | locus YLR371W, strain rom2, active compounds read low 1.01 | locus YLR384C, strain iki3, active compounds read low 0.969 | locus YLR418C, strain cdc73, active compounds read low 0.958 | locus YML016C, strain PPZ1, active compounds read low 1.02 | locus YML032C, strain rad52, active compounds read low 0.994 | locus YML120C, strain ndi1, active compounds read low 0.947 | locus YML124C, strain tub3, active compounds read low 0.997 | locus YMR058W, strain fet3, active compounds read low 0.992 | locus YMR078C, strain ctf18, active compounds read low 0.99 | locus YMR125W, strain sto1, active compounds read low 0.926 | locus YMR129W, active compounds read low 0.989 | locus YMR205C, strain PFK2, active compounds read low 0.984 | locus YMR223W, strain ubp8, active compounds read low 0.995 | locus YMR231W, strain pep5, active compounds read low 1 | locus YMR307W, strain GAS1, active compounds read low 1.16 | locus YNL067W, strain RPL9B, active compounds read low 1 | locus YNL071W, strain lat1, active compounds read low 0.967 | locus YNL183C, strain NPR1, active compounds read low 0.927 | locus YNL209W, strain ssb2, active compounds read low 0.984 | locus YNL233W, strain BNI4, active compounds read low 1.02 | locus YNL248C, strain rpa49, active compounds read low 0.904 | locus YNL250W, strain rad50, active compounds read low 0.972 | locus YNL271C, strain bni1, active compounds read low 1.01 | locus YNL298W, strain CLA4, active compounds read low 0.998 | locus YNL307C, strain MCK1, active compounds read low 0.998 | locus YNL322C, strain KRE1 (second series), active compounds read low 0.971 | locus YNL322C, strain KRE1, active compounds read low 1.02 | locus YNR049C, strain mso1, active compounds read low 0.951 | locus YNR052C, strain pop2, active compounds read low 0.988 | locus YOL012C, strain htz1 0.64 | locus YOL147C, strain pex11, active compounds read low 0.987 | locus YOR001W, strain rrp6, active compounds read low 0.989 | locus YOR061W, strain CKA2, active compounds read low 1.05 | locus YOR069W, strain VPS5, active compounds read low 1.02 | locus YOR070C, strain gyp1, active compounds read low 1 | locus YOR080W, strain dia2, active compounds read low 0.991 | locus YOR083W, strain WHI5, active compounds read low 0.973 | locus YOR106W, strain vam3, active compounds read low 0.922 | locus YOR136W, strain idh2, active compounds read low 0.958 | locus YOR144C, strain elg1, active compounds read low 0.989 | locus YOR184W, strain ser1, active compounds read low 1.04 | locus YOR231W, strain MKK1, active compounds read low 1.01 | locus YOR265W, strain rbl2, active compounds read low 0.997 | locus YOR270C, strain vph1, active compounds read low 1.08 | locus YOR290C, strain snf2, active compounds read low 0.888 | locus YOR316C, strain cot1, active compounds read low 0.984 | locus YPL051W, strain arl3, active compounds read low 0.992 | locus YPL055C, strain LGE1, active compounds read low 1.06 | locus YPL078C, strain atp4, active compounds read low 0.927 | locus YPL106C, strain sse1, active compounds read low 0.966 | locus YPL240C, strain hsp82, active compounds read low 0.988 | locus YPL256C, strain CLN2, active compounds read low 1.01 | locus YPR119W, strain clb2, active compounds read low 0.992 | locus YPR141C, strain kar3, active compounds read low 0.992 | locus YPR163C, strain tif3, active compounds read low 0.993 | locus YPR167C, strain met16, active compounds read low 0.987 | strain wtn01, active compounds read low 1.01
